Results as given in the supplement of paper PMC11219838.

test system: Meloidogyne hapla J2; test: proportion of mobile M. hapla J2 relative to DMSO control (fraction of DMSO control); higher = more viable, less nematicidal, active = 0.7 or less; settings: 60 µM; 5 days; temperature: 20 °C
Procedure: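 DODA library (846 commercial 1,3,4- and 1,2,4-oxadiazole compounds plus commercial nematicide controls) screened at a single dose of 60 µM (0.6% DMSO) in 96-well plates, two biological replicates. Read-outs: C. elegans N2 L1 survival/reproduction score at day 6, 20 °C (0: 0-10 worms, 1: 11-20, 2: 21-50, 3: >50, 4: overgrown/starved). C. elegans daf-2 dauer, D. dipsaci and M. hapla J2 mobility at day 5, 20 °C, and P. penetrans mobility at day 5, 20 °C, each relative to DMSO controls. M. hapla egg hatching at day 12, 25 °C, relative to the mean of 8 DMSO wells on the same plate.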

SMILES | proportion of mobile M. hapla J2
Clc1ccc(OCc2nc(-c3cccnc3)no2)c(Cl)c1 | 0.998 (inactive)
COc1ccc(-c2nc(-c3ccccc3Cl)no2)cc1 | 0.964 (inactive)
Brc1ccc(OCc2nc(-c3ccc4c(c3)OCO4)no2)cc1 | 0.943 (inactive)
O=C(Nc1ccccc1-c1nc(-c2ccncc2)no1)c1ccc(Cl)cc1 | 0.909 (inactive)
Clc1ccc(OCc2nc(-c3ccc(Br)o3)no2)cc1 | 0.945 (inactive)
COc1ccc(CCC(=O)Nc2ccc(-c3noc(-c4ccccc4C)n3)cc2)cc1 | 0.791 (inactive)
O=C(CSc1nnc(-c2ccc(Br)cc2)o1)Nc1nccs1 | 1.01 (inactive)
COc1nc(C)ccc1-c1noc(-c2ccccc2C)n1 | 0.668 (active)
c1ccc(-c2noc(CSc3nc4ccccc4[nH]3)n2)cc1 | 1.05 (inactive)
COc1ccccc1OCc1nc(-c2ccc(Br)cc2)no1 | 1.04 (inactive)
Clc1ccc(CSc2nnc(-c3ccccc3)o2)c(Cl)c1 | 1.03 (inactive)
Cc1cc(Br)ccc1OCc1nc(-c2ccccn2)no1 | 0.973 (inactive)
COc1ccc(-c2nnc(SCC(=O)Nc3ccc(Cl)cc3C)o2)cc1 | 0.709 (inactive)
Cc1ccc(C(=O)CSc2nnc(-c3ccco3)o2)o1 | 0.906 (inactive)
Clc1ccc(OCc2nc(-c3ccncc3)no2)cc1 | 0.749 (inactive)
COc1ccc(-c2nnc(SCC(=O)Nc3ccc(Br)c(C)c3)o2)cc1 | 0.999 (inactive)
CCCCC(=O)Nc1ccccc1-c1nc(-c2ccncc2)no1 | 1.06 (inactive)
Cc1ccc(-c2nc(-c3ccc(Br)cc3)no2)cc1 | 0.916 (inactive)
Ic1ccccc1-c1nc(-c2cccnc2)no1 | 1.02 (inactive)
COc1ccc(-c2noc(-c3cccc(Cl)c3)n2)cc1 | 0.819 (inactive)

SMILES | proportion of mobile M. hapla J2
Cc1ccccc1CSc1nnc(-c2ccncc2)o1 | 0.754 (inactive)
CCc1cccc(C)c1NC(=O)CSc1nnc(-c2ccccc2)o1 | 1.04 (inactive)
Clc1ccc(-c2nc(-c3cccnc3)no2)c(Cl)c1 | 1.04 (inactive)
CC(=O)Nc1ccc(-c2nnc(SCc3ccccc3)o2)cc1 | 0.954 (inactive)
COc1cccc(-c2noc(-c3c(F)cccc3F)n2)c1 | 0.953 (inactive)
CCOC(=O)c1sc(NC(=O)CSc2nnc(-c3ccc(Cl)cc3)o2)c(C#N)c1C | 0.929 (inactive)
Cc1ccc(-c2nc(-c3ccccc3Cl)no2)c(Cl)c1 | 0.942 (inactive)
Cc1cccc(-c2noc(COc3ccc(Cl)cc3)n2)c1 | 1.04 (inactive)
Cc1cccc(OCc2nc(-c3ccccc3)no2)c1 | 1.04 (inactive)
O=C(Nc1ccc(-c2noc(-c3ccccn3)n2)cc1)c1cccc(Cl)c1 | 0.87 (inactive)
COc1ccccc1-c1nnc(SCc2ccccc2C#N)o1 | 0.94 (inactive)
Cn1cc(C(=O)CSc2nnc(-c3ccccc3)o2)c2ccccc21 | 1.01 (inactive)
O=C(CSc1nnc(-c2ccc(Br)cc2)o1)N1CCCCCC1 | 0.844 (inactive)
Cc1ccccc1CSc1nnc(-c2ccco2)o1 | 0.547 (active)
O=C(CSc1nnc(-c2ccccc2)o1)NCc1ccccc1 | 0.948 (inactive)
COc1nc(-c2ccccc2)ccc1-c1noc(C(C)C)n1 | 0.776 (inactive)
CC(C)(C)c1ccc(-c2nnc(SCC(=O)c3ccc(F)cc3)o2)cc1 | 0.825 (inactive)
COc1ccc(-c2noc(-c3ccccc3Br)n2)cc1 | 0.765 (inactive)
CCOc1ccccc1-c1nc(-c2ccc(NC(=O)c3ccncc3)cc2)no1 | 0.977 (inactive)
O=C(CSc1nnc(-c2ccccc2)o1)Nc1cccc(C(F)(F)F)c1 | 1 (inactive)
